About 7,500 (2.1%) of roughly 360,000 compounds were called active. A call without a number means that no potency is given here. Inconclusive results (about 8%) are left out. Calls follow the shape of the dose curve; as a rule, active = well fitted cell-killing curve with a large enough effect; inconclusive = small, poorly fitted or top-dose-only effect, or effect the other way, or another doubt; inactive = no such curve, though single readings can be large or run the other way. For the sample, actives were picked, then their nearest neighbours and some compounds at random.
Potency is read from the fitted curve at half-maximal effect.

This test is described as follows: qHTS for induction of synthetic lethality in tumor cells producing 2HG: qHTS for the HT-1080-IDH1KD cell line. The conditions noted are these: HT-1080 IDH1 knockdown viability, ATP luminescence, 48 h; series mostly up to 46.1 µM. The essentials: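 Using the IDH1-knockdown HT-1080 line run in the same batch and compound series as the NT line, viability after 48 h at 37 °C was determined by CellTiter-Glo luminescence and expressed as % activity.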
For the molecule `C/C(=N\NC(=S)NC(C)C)c1ccc(C(C)(C)C)cc1`, the Potency was 16.4 µM (active). As to `Cc1cc(C(C)(C)C)cc(C)c1N`, the Potency result was “inactive”.

Regarding `CC1=C(C(=O)N2CCOCC2)CC(CC(=O)NCc2ccco2)C(=O)N1Cc1ccc(F)cc1` (stereo not given), the Potency result is “inactive”. The value for `CC(C)Cn1cc(-c2cncc3nccn23)cn1` was “inactive”; that for `Nc1ncnc2c1ncn2[C@@H]1O[C@H](C(=O)N2CCSC2)[C@@H](O)[C@H]1O` was “inactive”.

Regarding `O=C1C=C(NS(=O)(=O)c2ccccc2)C(=O)c2ccccc21`, the Potency result is “inactive”. The value for `CCOc1cc(-c2cc(-c3ccc(NC(C)=O)cc3)nc(N)c2C#N)ccc1O` was “inactive”.

With `O=C(c1ccc2c(=O)n(Cc3ccco3)c(=S)[nH]c2c1)N1CCCC1`, the Potency entry was “inactive”. Regarding `COc1cc(OC)cc(C(=O)N[C@H](C(=O)NNC(=O)c2ccc(Br)cc2)C(C)C)c1`, the Potency result is “inactive”. With `Cc1ccc(Cc2c(-c3ccc(Cl)cc3)nc3c4ccccc4ccn23)cc1`, the Potency result was “inactive”.

As to `Cc1ccccc1-c1nc(NC(C)C)nc2cc(-c3ccccc3)sc12`, the Potency result was “inactive”. Then `COc1ccc(-c2csc(Nc3cccc(C)n3)n2)cc1OC`, with “inactive”; and `O=C1c2ccccc2C(=O)N1CCC#Cc1ccc2cc(C3(O)CCCCC3)oc(=O)c2c1`, with “inactive”. Take `CN(Cc1ccccc1)C(=O)CCC1CCN(C(=O)c2ccco2)CC1`: the Potency result is “inactive”. The value for `COc1ccccc1CC1(C)C(=O)Nc2ccc(OC(F)(F)F)cc21` (stereo not given) was “inactive”; that for `O=C(Nc1cccc(Cc2ccccc2)c1)Nc1ccc2nc([C@@H]3O[C@H](CO)[C@@H](O)[C@H](O)[C@H]3O)[nH]c2c1` was “inactive”; that for `NS(=O)(=O)c1ccc(CCNS(=O)(=O)c2cccc3cccnc23)cc1` was “inactive”.

On to `CC(C)C[C@H]1CN([C@@H](Cc2ccccc2)CN2CCC[C@@H]2CN2C(=O)C(=O)NC[C@@H]2Cc2ccc(O)cc2)C(=O)C(=O)N1CCc1ccccc1`, for which the Potency entry was “inactive”. The value for `Cc1ccc(S(=O)(=O)Oc2ccc(/C=N/NC(=O)c3ccncc3)cc2)cc1` was “inactive”; that for `CC(C)c1cc(CN2CCOCC2)cc(C(C)C)c1O` was “inactive”; that for `CC(C)C[C@H]1CNC(=S)N1C[C@H]1CCCN1C[C@H](Cc1ccc(O)cc1)N1C[C@H](Cc2ccc(O)cc2)N(CC2CCCCC2)C1=S` was 14.6 µM (active).

Turning to `C=CCSc1nsc(NC(=O)Nc2cccc(C(C)=O)c2)n1`, the Potency was 16.4 µM (active). The value for `C1=C(CCNc2ncnc3c2cnn3-c2ccccc2)CCCC1` was “inactive”; that for `CN1CCN(C(=O)c2ccc(-c3cc4nc(NCc5cccnc5)n(C)c(=O)c4s3)cc2)CC1` was “inactive”; that for `CCOC(=O)C1=CC[C@@H](c2ccccc2)N(S(=O)(=O)c2ccc(C)cc2)[C@H]1c1cccc(OC)c1` was “inactive”. Turning to `COc1ccc(C(=NN)c2ccc(OC)cc2)cc1`, the Potency entry is “inactive”. Then `CCOC(=O)c1c(NC(=O)COC(=O)c2ccc(S(=O)(=O)C(F)F)cc2)sc(C(=O)N(C)C)c1C`, with “inactive”; and `Cc1ccc(O)c(CNc2nc3ccccc3[nH]2)c1`, with “inactive”; and `O=C(CC[C@H]1O[C@@H](n2ccc(=O)[nH]c2=O)[C@H](O)[C@@H]1O)N[C@H](Cc1ccccc1)C(=O)NCc1ccco1`, with “inactive”.

Regarding `CCN(CC)CCCSc1nc2ccccc2s1`, the Potency result is “inactive”.

Consider `O=C1NC[C@H](CCCCN2C[C@H](Cc3ccc(O)cc3)N(CCc3ccccc3)C(=O)C2=O)N(CCc2ccccc2)C1=O`, for which the Potency result is “inactive”. The value for `COc1ccc(-c2[nH]ncc2CN(C)Cc2c(C)n[nH]c2C)c(OC)c1` was “inactive”. Then `CCOC(=O)C1CCN(CCC(=O)Nc2cccc(C)c2)CC1`, with “inactive”. The value for `O=C(NNC(=O)c1ccccc1O)c1ccccc1O` was 9.2 µM (active).

In the case of `Cc1cccnc1NC(=O)c1cccc(S(=O)(=O)N2CCN(c3ccc(F)cc3)CC2)c1`, the Potency was 29.1 µM (active).

On to `C[C@@H]1CN([C@H](C)CO)C(=O)c2cc(Br)cnc2O[C@@H]1CN(C)Cc1cncnc1`, for which the Potency result was “inactive”. Then `COc1ccc(NC(=O)c2cc(=O)[nH]c3ccccc23)cc1S(=O)(=O)N1CCOCC1`, with “inactive”; and `CCOC(=O)C1CCCN(C(=O)c2cc(-c3cccs3)oc2C)CC1` (stereo not given), with “inactive”. The value for `COc1cc2ccccc2cc1C(=O)N1CCOCC1` was “inactive”; that for `O=C(Nc1ccc(O)cc1)c1ccc(NC(=O)c2ccco2)cc1` was 13 µM (active); that for `Oc1c(Cl)cc(Cl)c(Cl)c1Cc1c(O)c(Cl)cc(Cl)c1Cl` was 7.31 µM (active). Turning to `Cc1c(C(=O)N/N=C/c2ccccc2)[nH]c2c([N+](=O)[O-])cccc12`, the Potency was 0.517 µM (active). As to `COc1cccc(/C=N/NC(=O)c2[nH]nc3c2CCc2ccccc2-3)c1O`, the Potency is 3.66 µM (active). Consider `O=C(NCC(F)(F)F)c1ccc(S(=O)(=O)NCCc2ccc3c(c2)OCCO3)cc1`, for which the Potency entry was “inactive”. `O=C(CN1C(=O)NC2(CCc3ccccc32)C1=O)NC1CCCCC1` (stereo not given): the Potency entry was “inactive”. Then `COc1ccc(S(=O)(=O)NC(=O)C2(C)CCN2C(=O)COc2ccc(Cl)cc2)cc1` (stereo not given), with “inactive”; and `CCCc1ccc(C(O)c2ncc(-c3cccc(OC)c3)[nH]2)cc1` (stereo not given), with “inactive”; and `CCn1cc(CN2CCC(C(=O)Nc3cccc(-c4cccc(Cl)c4)c3)CC2)cn1`, with 18.4 µM (active).

Regarding `CCc1ccc(CNC(=O)C2CCN(c3nnc(C)c4c(C)n(-c5ccc(C)cc5)nc34)CC2)cc1`, the Potency was 14.6 µM (active).

Regarding `COC(=O)C[C@@H]1C=C[C@@H](NC(=O)c2ccc3c(c2)OCO3)[C@@H](CO)O1`, the Potency result was “inactive”. Regarding `Cc1nc(N=C(N)N)nc2c(C)cccc12`, the Potency is 32.6 µM (active). As to `Cc1ccc(Cn2c(C)c(C(=O)NCc3ccccc3C(F)(F)F)sc2=O)cc1`, the Potency result was “inactive”.

On to `COC(=O)CSC1=C(C#N)C(c2ccccc2OC)C(C(=O)OC)C(=O)N1` (stereo not given), for which the Potency entry was “inactive”. As to `COc1cc(C#Cc2ccc3cc(CCCO)oc(=O)c3c2)cc(OC)c1`, the Potency is 2.06 µM (active). As to `COCCCn1c(=O)/c(=C/c2ccccc2OC(C)C)s/c1=C(\C#N)C(=O)Nc1ccc(C(=O)O)cc1`, the Potency result is “inactive”. Then `CCCCCCn1c(SCC(=O)c2ccccc2)nc2c1c(=O)[nH]c(=O)n2C`, with “inactive”; and `Cc1ccc(Cl)cc1NC(=S)N(CCN(C)C)Cc1cccs1`, with “inactive”; and `Cc1cccc(NC(=O)c2nc(S(=O)(=O)Cc3ccccc3)ncc2Cl)c1`, with 6.51 µM (active).

`COc1ccc(-c2cc(C(=O)N/N=C/c3cccnc3)c3ccccc3n2)c(OC)c1`: the Potency entry was “inactive”. The value for `O=C(CSc1ncn[nH]1)Nc1ccc(Br)cc1Br` was “inactive”; that for `CC(C)(O)C(=O)NN(C(=O)c1ccccc1)c1cccc(Br)c1` was “inactive”; that for `COc1ccc(CC(=O)N/N=C/c2cc([N+](=O)[O-])cc(Br)c2O)cc1` was “inactive”.

Consider `COc1ccc(-c2nn(-c3ccccc3)cc2CN2CCCO2)c(F)c1`, for which the Potency result was “inactive”. The value for `C[C@@H]1CN([C@H](C)CO)S(=O)(=O)c2ccc(C#C[C@@H](C)O)cc2O[C@@H]1CN(C)Cc1ccc(-c2ccccc2)cc1` was “inactive”.

With `CCCS(=O)(=O)NC(=O)C1(C)CCN(C(=O)c2sccc2C)C1` (stereo not given), the Potency entry is “inactive”. The value for `O=C(COC(=O)c1ccc([N+](=O)[O-])cc1Cl)NC(=O)c1ccccc1` was “inactive”; that for `COCCCn1c(C(=O)NC2CCCCC2)cc2c(=O)n3cccc(C)c3nc21` was “inactive”. Then `O=C(c1ccc(CS(=O)Cc2ccccc2Cl)o1)N1CCN(c2ccccc2)CC1` (stereo not given), with “inactive”; and `O=C(Nc1ccc(Cl)cc1)c1csc([C@@H]2O[C@H](CO)[C@H](O)[C@H](O)[C@H]2O)n1`, with “inactive”; and `COc1ccc(C)cc1S(=O)(=O)N1CCN(S(=O)(=O)c2cc(C(=O)O)ccc2C)CC1`, with “inactive”.

With `Cc1ccsc1C(=O)OCC(=O)c1cc(C)n(CC2CCCO2)c1C` (stereo not given), the Potency result was “inactive”.

In the case of `CCOC(=O)C1CCN(C(=O)Nc2ccc(C)c(Cl)c2)CC1`, the Potency entry is “inactive”. Then `CN(C)c1ccc(Nc2c3c4c(cccc4n(C)c2=O)C(=O)c2ccccc2-3)cc1`, with 4.61 µM (active); and `C[C@@H]1CN([C@@H](C)CO)S(=O)(=O)c2ccc(-c3ccc(C(=O)N(C)C)cc3)cc2O[C@@H]1CN(C)Cc1ccccc1C(=O)O`, with “inactive”; and `CCCSc1nc(NCc2ccco2)c2c3c(sc2n1)COC(C)(CC)C3` (stereo not given), with “inactive”. The value for `CCCCNC(=O)C[C@@H]1C[C@@]2(C(=O)OCC)CCC=C2N(Cc2cccc3ccccc23)C1=O` was “inactive”. Then `Clc1ccccc1Nc1nc(NCc2cccs2)nc2ccsc12`, with “inactive”; and `CN(C)CCNC(=O)c1cccc(-c2cnc3c(NC=O)cc(-c4cccc(C(F)(F)F)c4)cn23)c1`, with 18.4 µM (active).

Regarding `CN(C)CCOc1ccc(Cl)cc1C(C)(C)C`, the Potency entry is “inactive”. Then `C[C@@H]1CN([C@@H](C)CO)C(=O)CCCn2cc(nn2)CO[C@H]1CN(C)S(=O)(=O)c1ccc(-n2cccn2)cc1`, with “inactive”. The value for `Cc1noc(C)c1S(=O)(=O)N(C)C[C@H]1OCCCC[C@@H](C)Oc2ccc(NC(=O)CCCN(C)C)cc2C(=O)N([C@H](C)CO)C[C@@H]1C` was “inactive”; that for `Cc1[nH]c(=O)c(C(=O)/C=C/c2ccccc2)c2c1CCCC2` was 3.98 µM (active); that for `Nc1[nH]c(C(=O)c2ccccc2)c(-c2ccc(Br)cc2)c1C(=O)NC1CC1` was “inactive”. With `COC(=O)[C@@]1(Cc2ccc(F)cc2)[C@H]2c3cc(C(=O)N4CCCC4)n(C[C@H](O)CO)c3C[C@H]2CN1C(=O)c1ccccc1`, the Potency result is “inactive”. The value for `COc1cc(/C=N/NC(=O)Nc2ccccc2)ccc1OCCOc1ccccc1C` was 7.08 µM (active); that for `CC(=O)c1cccc(-c2cnc3c(NC=O)cc(-c4cccc(C(=O)N(C)C)c4)cn23)c1` was “inactive”; that for `Cc1ccc(S(=O)(=O)N2C[C@@H](C)[C@]3(C2)[C@H](O)[C@H](OC(=O)NCc2ccccc2)C[C@H]2C(=O)N(c4ccccc4)C(=O)[C@H]23)cc1` was “inactive”. The value for `O=C(NN=Cc1ccccc1O)NN=Cc1ccccc1O` was 8.2 µM (active); that for `CCc1ccc(C2C(C#N)=C(N)Oc3n[nH]c(CC(=O)OC)c32)cc1` (stereo not given) was “inactive”. Then `CCOC(=O)[C@]12CCC=C1N(CCC1=CCCCC1)C(=O)[C@H](CC(=O)NCc1ccc(C)o1)C2`, with “inactive”; and `O=C1C(Cl)=C(Oc2ccccc2)C(=O)c2ccccc21`, with 2.59 µM (active); and `Cc1cc(Cl)ccc1-c1nc(NCCN(C)C)nc2ccsc12`, with 23.1 µM (active). For `COc1ccccc1-c1cc2nc(NCc3cccc(Cl)c3)ccn2n1`, the Potency result was “inactive”. For the molecule `Cc1c(CCO)c(=O)[nH]n1C(=O)c1c(F)cccc1F`, the Potency was 6.31 µM (active). The value for `Clc1ccc(-c2cccc3nccn23)cc1` was “inactive”. Then `COc1ccc(S(=O)(=O)N[C@@H]2C=C[C@@H](CC(=O)N3CCc4ccccc4C3)O[C@@H]2CO)cc1`, with “inactive”; and `COc1cccc(CN(C)C(=O)CC[C@H]2O[C@@H](n3cnc4c(NC(=O)c5ccccc5)ncnc43)[C@H](O)[C@@H]2O)c1`, with “inactive”; and `C=CCNc1nc(N)c([N+](=O)[O-])c(NC2CCCCC2)n1`, with “inactive”. Then `CCc1ccc2c(c1)NC(=O)C2(C)Cc1ccc(OC(F)(F)F)cc1` (stereo not given), with 23.1 µM (active); and `CC1(C(=O)NS(=O)(=O)c2cccc(F)c2)CCN1C(=O)c1cccc2ccccc12` (stereo not given), with “inactive”; and `CN(C)C(CNC(=O)c1cc2ccccc2o1)c1ccccc1` (stereo not given), with “inactive”.

Consider `COc1ccc(-c2nnc(NC(=O)CS(=O)(=O)c3ccc(Cl)cc3)o2)c(OC)c1`, for which the Potency result is “inactive”. The value for `CCOc1c(OC)cc(C2C(C#N)=C(N)Oc3n[nH]c(-c4ccncc4)c32)cc1OC` (stereo not given) was “inactive”; that for `Cc1ccc(N(Cc2cc(=O)[nH]c3ccccc23)C(=O)CCl)cc1` was 20.6 µM (active).

With `O=C(NCCN1CCOCC1)C1CCN(S(=O)(=O)c2ccccc2)CC1`, the Potency entry was “inactive”.

The record behind these values is PubChem BioAssay AID686971 (National Center for Advancing Translational Sciences (NCATS), 2013).
